{"source": "PubChem BioAssay AID1822", "about": "(The Scripps Research Institute Molecular Screening Center, 2009)", "note": "The campaign covered roughly 290,000 compounds. About 3,500 (1.2%) were called active. The full list was thinned out, with actives kept by preference. Values without a mark were called inactive.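 The calls were made as follows: active = inhibition above the campaign mean inhibition over all tested compounds plus 3 SD (cut at about 28% in these data); inactive = the rest.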"}
{"test_system": "M18 aspartyl aminopeptidase (Plasmodium falciparum 3D7)", "assay": "PfM18AAP inhibitors, malaria aminopeptidase, primary screen, biochemical, QFRET, recombinant enzyme (AID 1822);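 also: 0% = plate median of test compound wells and 100% = 2 mM ZnCl2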", "conditions": "H-Glu-NHMec fluorogenic cleavage, at 7.35 µM, hits give high values"}
{"compound": "O=C(Nc1sc2c(c1C(=O)O)CCC2)c1ccccc1F", "inhibition": "-1.52%"}
{"compound": "O=C(Nc1ccccc1)c1ccco1", "inhibition": "2.58%"}
{"compound": "Cc1nn(-c2ccccc2)c(C)c1NC(=O)COc1ccc(Cl)cc1Cl", "inhibition": "-6.26%"}
{"compound": "COc1ccccc1C(=O)Nn1cnnc1", "inhibition": "18.1%"}
{"compound": "CC(C)(C)N(Cc1ccccc1)C(=O)c1ccncc1", "inhibition": "2.34%"}
{"compound": "O=C(Nc1ccccc1)/C(=C\\c1ccco1)NC(=O)c1ccco1", "inhibition": "8.12%"}
{"compound": "Cn1cccc1C(=O)N1CCc2ccccc2C1", "inhibition": "-5%"}
{"compound": "Brc1cc(/C=N/n2cnnc2)oc1Br", "inhibition": "13.5%"}
{"compound": "O=C(Cn1nc([N+](=O)[O-])nc1Br)NC1CCCCC1", "inhibition": "0.92%"}
{"compound": "Oc1ccc(-c2csc(Nc3cccnc3)n2)cc1", "inhibition": "55.7% (active)"}
{"compound": "CCS(=O)(=O)C1=NSC2=NC(=O)/C(=C\\c3ccc(OS(=O)(=O)c4ccccc4)cc3)C(=N)N21", "inhibition": "5.46%"}
{"compound": "Cc1ccc(Sc2cc(N3CCOCC3)nc(-c3ccccc3)n2)cc1", "inhibition": "28.3% (active)"}
{"compound": "CCOc1cccc(/C=N/N2C(=O)CSC2=S)c1O", "inhibition": "38.7% (active)"}
{"compound": "CCS(=O)(=O)Nc1ccc(C(=O)NCCSc2ccccc2)cc1", "inhibition": "-4.1%"}
{"compound": "CCn1c(CNS(=O)(=O)c2ccc(Cl)cc2)n[nH]c1=S", "inhibition": "31.8% (active)"}
{"compound": "O=C(N/N=C/c1coc2ccccc2c1=O)c1cc2ccccc2o1", "inhibition": "36.8% (active)"}
{"compound": "CCOc1ccc(CNC(=O)CCC(=O)N2CCSc3ccccc32)cc1", "inhibition": "6.53%"}
{"compound": "O=C(Nc1ccnn1C1CCN(Cc2cccc(OCCO)c2)CC1)C1CCCC1", "inhibition": "-3.2%"}
{"compound": "O=C(c1cccs1)N(Cc1cc2ccccc2[nH]c1=O)CC1CCCO1", "note": "(stereo not given)", "inhibition": "2.59%"}
{"compound": "COc1ccc(-c2csc(NC3OC(=O)c4ccccc43)n2)cc1", "note": "(stereo not given)", "inhibition": "3.33%"}
{"compound": "CCC(C)C(=O)Nc1ccccc1N1CCN(c2ccc(F)cc2)CC1", "note": "(stereo not given)", "inhibition": "4%"}
{"compound": "O=S(=O)(Nc1ccccc1Br)c1cccs1", "inhibition": "-3.63%"}
{"compound": "COc1ccc(OCc2n[nH]c(=S)n2N)cc1", "inhibition": "32.5% (active)"}
{"compound": "O=C(NC1Cc2ccccc2C1)c1cc(COc2cccc(C(F)(F)F)c2)on1", "inhibition": "0.88%"}
{"compound": "O=C(NNc1c2ccccc2nc2ccccc12)c1cc2ccccc2cc1O", "inhibition": "1.24%"}
{"compound": "Cc1onc(C(=O)Nc2ccc3c(c2)OCO3)c1[N+](=O)[O-]", "inhibition": "-1.41%"}
{"compound": "CCC(C)(C)NC(=O)C1c2ccccc2Oc2ccccc21", "inhibition": "0.98%"}
{"compound": "Cc1ccc(CNC(=O)[C@@H](NC(=O)Cc2ccccc2)C(C)C)cc1", "inhibition": "5.66%"}
{"compound": "CC1CN(C(=O)CCC(=O)NCCCN2CCC(Cc3ccccc3)CC2)c2cc(Cl)ccc2O1", "note": "(stereo not given)", "inhibition": "-5.3%"}
{"compound": "COc1ccc(/C=C(\\C#N)C(=O)ONC2=NCCCCC2)cc1", "inhibition": "3.59%"}
{"compound": "S=c1[nH]nc(-c2ccco2)n1/N=C/c1ccccc1", "inhibition": "19.4%"}
{"compound": "COc1ccc(CNC(=O)c2c[nH]c3c(OC)cc(OC)cc3c2=O)cc1", "inhibition": "2.86%"}
{"compound": "COC(=O)c1ccc(NC(=O)CSc2nc(N)c(NC(=O)c3ccc(Br)o3)c(=O)[nH]2)cc1", "inhibition": "0.86%"}
{"compound": "CCCn1c2ccccc2c2cnn(CC(=O)NCCCN3CCCCC3CC)c(=O)c21", "note": "(stereo not given)", "inhibition": "2.69%"}
{"compound": "Cc1ccc(OCC(=O)Nc2ccc(NC(=O)c3cccs3)cc2)c(C)c1", "inhibition": "2.4%"}
{"compound": "O=c1nc(N/N=C/c2ccco2)cn[nH]1", "inhibition": "52.8% (active)"}
{"compound": "Cc1ccc(CN(Cc2cccnc2)C(=S)Nc2cccc(Cl)c2C)cc1", "inhibition": "-8.48%"}
{"compound": "CN(C)/C=C1/C(=O)Nc2ccccc21", "inhibition": "7.19%"}
{"compound": "CCOC(=O)c1cccc(NC(=O)CCc2nnc3ccc(N4CCOCC4)nn23)c1", "inhibition": "-1.08%"}
{"compound": "CC(=O)c1ccc(N2CCN(CC(O)c3ccccc3)CC2)cc1", "note": "(stereo not given)", "inhibition": "-0.23%"}
{"compound": "Cc1cccc(NC(=O)N2CCCCCC2)c1C", "inhibition": "-13.5%"}
{"compound": "COC(=O)c1cc(NS(=O)(=O)c2ccc3c(c2)c(=O)n(C)c(=O)n3C)cc(C(=O)OC)c1", "inhibition": "7.75%"}
{"compound": "COc1cc(/C=C2/C(=O)NN(c3ccc(F)cc3)C2=O)cc([N+](=O)[O-])c1O", "inhibition": "9.62%"}
{"compound": "O=C(CSc1nc(-c2ccccc2)cs1)Nc1cccc([N+](=O)[O-])c1", "inhibition": "1.5%"}
{"compound": "O=C(N/N=C/c1ccc(O)c(O)c1)C1c2ccccc2Oc2ccccc21", "inhibition": "66.5% (active)"}
{"compound": "Cc1ccc(S(=O)(=O)NNC(=O)Nc2cccc3ccccc23)cc1", "inhibition": "10.5%"}
{"compound": "CCCc1cc(=O)oc2c(C)c(OCC(=O)N3CCC(C(=O)O)CC3)ccc12", "inhibition": "5.91%"}
{"compound": "Cc1cc(/C=C2\\SC(=O)N(C)C2=O)c(C)n1-c1cccc(C(=O)O)c1", "inhibition": "7.23%"}
{"compound": "C/C(=N\\NC(=O)c1ccoc1C)c1ccccc1O", "inhibition": "31.6% (active)"}
{"compound": "CC(=O)c1c(-c2ccccc2)c2ccccc2[nH]c1=O", "inhibition": "-2.54%"}
{"compound": "COc1ccc(N2CCN(C(=S)Nc3ccc(S(N)(=O)=O)cc3)CC2)cc1", "inhibition": "46.7% (active)"}
{"compound": "Oc1ccc(-c2onc3ccc(Cl)cc23)cc1", "inhibition": "1.68%"}
{"compound": "Cc1ccc(S(=O)(=O)CC(=O)NC(C)c2ccccc2)cc1", "note": "(stereo not given)", "inhibition": "-6.39%"}
{"compound": "COc1ccc(-c2csc(Cc3nc(O)cs3)n2)cc1", "inhibition": "8.2%"}
{"compound": "COc1ccccc1Cc1nc(-c2ccc(C)cc2)no1", "inhibition": "0.56%"}
